GRP78 ERSR act = qHTS for Inducers of the Endoplasmic Reticulum Stress Response (ERSR) in Human Glioma: qHTS. U87-MG GRP78 promoter luciferase reporter, 16 h. Potency, µM, for inactives: at the top dose activation, usual class: activators. hit rate 0.02% among 420,000; further: series mostly up to about 76 µM; % of control where 0% means no effect; nearly all actives have a fitted effect of over 35% in size
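ERSR induction read as luciferase luminescence (Bright-Glo, 10 min at room temperature) in stably transfected human U87-MG glioma cells exposed to compounds for 16 h, using GRP78 as sensor.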
PINK1 modulator = A Quantitative High throughput Screen to Identify Chemical Modulators of PINK1 Expression | AID 624263, 2012 | PINK1 immunofluorescence, high-content cytometry, 24 h | Potency, µM (doses to about 76.6 µM), without a hit: top-dose activation (PINK1 increase), actives largely listed as activators | hit rate 0.2% among 410,000; active means well fitted activation curve with a large enough effect; inconclusive means small, poorly fitted or top-dose-only effect; cell line not stated here; further: % of control where 0% means no effect; nearly all actives have a fitted effect of over 65% in size
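Cells are seeded, rested 12 hours, then given compound at five concentrations or DMSO for 24 hours. After fixation, blocking and antibody staining, PINK1 amount and mitochondrial localization are scored; CCCP serves as control.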
FUS yeast rescue = qHTS for Suppressors of FUS Proteinopathy: Primary screen using FUS-linked yeast assay; S. cerevisiae FUS-expressing, growth rescue, OD600, 24 h; Potency, µM (doses to about 76.6 µM), usual class: activators; hit rate 0.24% among 390,000;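 further: plate controls were DMSO vehicle for no effect and reference control for full effect; nearly all actives have a fitted effect of over 55% in size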
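Steps: raffinose overnight preculture; dilution to OD 0.005 in 2% galactose minimal medium; compound addition (concentration series); 24hr at 30C, 99% humidity; absorbance read at 600 nm.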
Abeta rescue = qHTS for compounds that reverse cellular toxicity of Amyloid beta (A-beta) peptide in yeast: Primary Screen. hit rate 0.063% among 410,000. Potency, µM (titrated, usually from 46.1 µM), usual class: activators. yeast expressing A-beta42, growth rescue, OD600, 48 h; response scale: 0% DMSO, 100% iron-clioquinol control. AID 1347071, 2019; further: nearly all actives have a fitted effect of over 55% in size
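Growth rescue measured by 600 nm absorbance after 48 h yeast culture at 30 C with compound. Values normalized between DMSO and an equimolar ferric chloride plus clioquinol control.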
Vif-A3G inh = qHTS for Inhibitors of Vif-A3G Interactions: qHTS; Potency, µM (doses to about 46.1 µM), for inactives: at the top dose activity, negative = active, usual class: inhibitors; hit rate 0.076% among 410,000; DNA dC->dU-editing enzyme APOBEC-3G (Homo sapiens), Q9HC16; HeLa A3G-eYFP + Vif (tagged APOBEC3G with the HIV-1 protein that degrades it), YFP fluorescence, overnight; further: on the % scale 0 is the no-effect control and ±100 the full control effect; nearly all actives have a fitted effect of over 60% in size
Target sequence (Q9HC16 whole entry, looked up): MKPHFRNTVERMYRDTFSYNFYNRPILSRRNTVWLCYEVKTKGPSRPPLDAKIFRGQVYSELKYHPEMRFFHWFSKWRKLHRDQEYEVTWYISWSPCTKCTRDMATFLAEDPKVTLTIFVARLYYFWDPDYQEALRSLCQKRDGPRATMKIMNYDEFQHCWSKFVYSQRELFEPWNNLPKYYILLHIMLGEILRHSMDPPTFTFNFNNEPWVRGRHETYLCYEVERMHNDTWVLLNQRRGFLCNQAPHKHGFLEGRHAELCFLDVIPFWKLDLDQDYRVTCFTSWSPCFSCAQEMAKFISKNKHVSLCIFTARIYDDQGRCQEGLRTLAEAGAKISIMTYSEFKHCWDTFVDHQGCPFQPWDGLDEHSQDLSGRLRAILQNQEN
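HeLa cells stably expressing Vif and C-terminally eYFP-tagged A3G, seeded overnight at 37 deg C, then exposed to compound by pintool overnight at 37 deg C. Rise in yellow fluorescence (Ex 488/Em 500-530, Acumen) marks blocked Vif-driven A3G degradation.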
Vif-A3F inh = qHTS for Inhibitors of Vif-A3F Interactions: qHTS. HeLa A3F-eYFP + Vif (tagged APOBEC3F with the HIV-1 protein that degrades it), YFP fluorescence increase. Potency, µM (highest dose often 46.1 µM), without a hit: at the top dose activity, negative = active. hit rate 0.2% among 390,000. AID 602313, 2012; further: % of control where 0% means no effect; nearly all actives have a fitted effect of over 65% in size
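Fluorescence increase (Ex 488/Em 500-530) after overnight compound treatment at 37 deg C flags inhibition of Vif-driven A3F-eYFP loss in stable HeLa A3F-eYFP/Vif cells seeded overnight beforehand.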
* = called active by the depositor; i = inactive; ? = inconclusive; . = not tested or not shown; [ ] = remark or other dose. This is a sample that favours compounds with a hit; in the whole collection about 0.69% have one here. Unless noted, the call rests on the fitted dose curve; in most records, active means well fitted curve in the direction sought with a large enough effect; inconclusive means small, poorly fitted or top-dose-only effect, or another doubt; inactive means no such curve, though single readings can be large; an effect the other way counts as inactive or inconclusive. Potency means the concentration at half of the fitted maximal effect.

SMILES	GRP78 ERSR act	PINK1 modulator	FUS yeast rescue	Abeta rescue	Vif-A3G inh	Vif-A3F inh
CC(C)(C)OC(=O)NCc1ccc(NC(=O)c2nc[nH]c2C(=O)NCCCNC(=O)c2[nH]cnc2C(=O)Nc2ccc(CNC(=O)OC(C)(C)C)cc2)cc1	-4%	3%	i	i	?	?
Cc1cc(SCC(=O)c2cccs2)nc2ccccc12	4%	9%	i	i	?	11µM*
COC(=O)[C@]12C[C@H](CC(=O)N3CCOCC3)C(=O)N(Cc3ccc(Cl)cc3Cl)C1=C[C@H](C(C)(C)C)O[C@@H]2C	.	.	16µM*	.	.	.
CCC(C)(C)n1nnnc1C(c1cc2cc(C)cc(C)c2[nH]c1=O)N1CCCC1 (stereo not given)	0%	15%[38.3 µM]	25µM*	i	-1%	-9%
NC(=O)c1sc2nc3c(c(-c4ccco4)c2c1N)CCCC3	-3%	0%	i	i	4%	-7%
Cc1cc(C)cc(NC(=O)Nc2ccc3c(c2)N(C)C(=O)CS3)c1	-2%	?	i	i	-1%	-13%
CCOc1c2c(c(-c3ccc4c(c3)OCO4)c3cc(OC)c(OC)cc13)C(=O)OC2	-1%	14µM*	.	.	4%	.
CN1CCc2c(sc3c2C(=O)NC(c2ccc(-c4ccc(Cl)cc4)o2)N3)C1 (stereo not given)	2%	8%	i	i	?	28µM*
COc1cccc(C#Cc2c(C=O)n(C)c3ccccc23)c1	-5%	40µM*	i	i	-16%	-26%
COC(=O)[C@]12C[C@H](CC(=O)N3CCN(C(=O)C4CC4)CC3)C(=O)N(Cc3ccc(Cl)cc3Cl)C1=C[C@H](C(C)C)O[C@@H]2C1CC1	.	.	28µM*	.	.	.
CN(C)CC(C)(O)c1ccc2c(c1)CN(Cc1cn(C)c3ccccc13)CCO2 (stereo not given)	-2%	0%	.	.	.	.
CCOC(=O)C1=C(COc2ccc(C)cc2)NC(=O)NC1c1cc(C)ccc1C (stereo not given)	-3%	3%	.	i	-1%	-7%
CCCCNc1c(-c2ccc(OC)c(SC(C)CC)c2)nc2cc(C)ccn12 (stereo not given)	-7%	15%	?	i	1%	0%
COc1ccc2c(c1)-c1nc(-n3ncc(C(=O)NC(C)(C)CO)c3C3CC3)ncc1CC2	12%	-1%	.	.	.	.
CC(C)N1CCc2c(sc(NC(=O)c3cc4cc([N+](=O)[O-])ccc4s3)c2C(N)=O)C1	-8%	-1%	i	i	8.9µM*	?
O=C(Nc1ccc([N+](=O)[O-])cc1)C1COc2ccccc2O1 (stereo not given)	3%	-1%	i	8.9µM*	-2%	-6%
CC[n+]1ccccc1/C=C1\Sc2ccc(C)cc2N1C	0%	16µM*	i	i	?	22µM*
Cc1ncc2c(c1CNS(=O)(=O)N(C)C)CCN(C(=O)c1[nH]c3ccc(Cl)cc3c1C)C2	-4%	1%	.	.	.	.
Cc1oc(-c2ccccc2NC(=O)C2CCC2)nc1CNC(=O)c1c(F)ccc(F)c1F	-5%	0%	.	.	.	.
Oc1ccc(Cl)cc1CN1CCOc2c(O)cc(-c3nc4ccccc4s3)cc2C1	-9%	2%	.	.	.	.
Cn1cc(/C=C/c2cc[n+](C)cc2)c2cc(F)ccc21	1%	11µM*	i	i	?	?
Cc1ccc(NC(=O)c2c(C)nc3sc(C(=O)NC4CCCC4)c(N)c3c2-c2ccco2)c(C)c1	5%	?	.	i	-2%	2.8µM*
CCCN1CCc2c(sc(NC(=O)c3ccc(S(=O)(=O)N(C)c4ccccc4)cc3)c2C(N)=O)C1	-1%	16%	?	i	?	6.3µM*
